Where “and” joins values, the source holds several entries; their conditions need not be identical. Equal values may be shown once. Records with an inconclusive call do not appear. The source holds several records for some structures; these can differ, active in one and inactive in another. Calls of active or inactive are those of the source. How the source made its calls: active means hit-call score of the fitted dose curve at least 0.9, where 1 is the maximum; inconclusive means response in the unintended direction; inactive means score below 0.9.
Experiment: ACEA_ER_AUC_viability: ACEA Biosciences xCELLigence Real-Time Cell Analysis on Estrogen Receptor Agonism for Viability (AID 2283782);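 further: continuous compound exposure with impedance area under curve over 80 h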
Procedure: ACEA_ER is a cell-based, single-readout assay that uses T47D, a human breast cell line, with measurements taken at 80 hours after chemical dosing in a 96-well plate, although TO2 (mc0.srcf) used a 384-well plate. Differences in plate size can be ignored given data normalization.ACEA_ER_AUC_viability is one of two assay component(s) measured or calculated from the ACEA_ER assay. It is designed to make measurements of real-time cell-growth kinetics, a form of growth reporter, as detected with electrical impedance signals by Real-Time Cell Electrode Sensor (RT-CES) technology.Data from the assay component ACEA_ER_AUC_viability was analyzed in the positive analysis fitting direction relative to DMSO as the negative control and baseline of activity. Using a type of growth reporter, loss-of-signal activity can be used to understand changes in the viability. Furthermore, this assay endpoint can be referred to as a secondary readout, because this assay has produced multiple assay endpoints where this one serves a viability function. To generalize the intended target to other relatable targets, this assay endpoint is annotated to the cell cycle intended target family, where the subfamily is cytotoxicity.
The xCELLigence system Multi-E-Plate stations were used to measure the time-dependent response to chemicals. Each compound was tested in an eight-point, 1:4 serial dilution series starting at a maximum final concentration of 100 uM. A maximum starting concentration of 0.5% DMSO was present in the 100 uM chemical samples and was diluted along with the test article dilution series. The screen was performed in biological duplicate using two separate, 96-well, E-Plates 96 for each dilution series (n = 2). Positive controls (MG132 and E2) and a negative control (assay media) were tested in quadruplicate on each testing plate. Then, 0.5% and 0.125% DMSO were tested in duplicates in each plate to serve as solvent controls for the 2 highest concentrations of testing compounds: 100 uM and 25 uM. Reference compounds were tested with 8 concentrations with 1:5 serial dilutions. All screening was carried out by ACEA Biosciences, Inc. (San Diego, CA). T-47D cells purchased from ATCC were maintained in RPMI1640 media supplemented with 10% characterized fetal bovine serum (FBS). Before screening, T-47D cells were preconditioned in assay medium: phenol red-free RPMI1640 supplemented with 10% charcoal-stripped FBS. Cells were then detached and seeded in E-Plates 96 in assay medium. After overnight monitoring of growth once every hour, compounds were added to […] cells and remained in the medium until the end of the experiment. Cellular responses were then recorded once every 5 min for the first 5 h, and once every hour for an additional 100 h.
With `N=C(N)c1ccc(OCCCCCOc2ccc(C(=N)N)cc2)cc1` the AC50 was 63.5 µM (active).
In the case of `NS(=O)(=O)O`, the outcome is reported as “inactive”.
With `CCC(C)c1nccnc1OC` (stereo not given) the outcome was “inactive”.
With `O=C(O)C(F)(F)OC(F)(F)C(F)(F)OC(F)(F)C(F)(F)OC(F)(F)C(F)(F)C(F)(F)C(F)(F)F` the AC50 was 119 µM (active).
With `NC(=NCCCCCCN=C(N)/N=C(\N)Nc1ccc(Cl)cc1)/N=C(\N)Nc1ccc(Cl)cc1` the AC50 was 8.38 µM (active) and 9.06 µM (active).
For `CCCCc1ccc2ccccc2c1S(=O)(=O)O`, the outcome was “inactive”.
In the case of `CCCCCCCCCCCC[N+](C)(C)Cc1ccccc1`, the AC50 is reported as 3.05 µM (active) and 5.69 µM (active).
For `Cc1cc(C(=C2C=CC(=Nc3ccc(S(=O)(=O)O)cc3)C=C2)c2ccc(Nc3ccc(S(=O)(=O)O)cc3)cc2)cc(S(=O)(=O)O)c1N`, the outcome was “inactive”.
With `CCCCCCCCCCCCCCC` the outcome was “inactive”.
For `CCCCN(C)C`, the outcome was “inactive”.
For `Cc1ccc(S(=O)(=O)O)cc1`, the outcome was “inactive”.
With `Cn1sccc1=O` the AC50 was 40.2 µM (active).
With `C=Cc1ccc(O)c(OC)c1` the outcome was “inactive”.
In the case of `O=S(=O)(O)C(F)(F)C(F)(F)C(F)(F)C(F)(F)C(F)(F)C(F)(F)C(F)(F)C(F)(F)C(F)(F)C(F)(F)F`, the outcome is reported as “inactive”.
For `Cc1cc(Cc2cc(C)cc(C(C)(C)C)c2O)c(O)c(C(C)(C)C)c1`, the AC50 was 11.4 µM (active).
In the case of `CCCCCCCCCCCCOC(=O)c1cc(O)c(O)c(O)c1`, the AC50 is reported as 2.97 µM (active).
For `CCc1ccccc1O`, the outcome was “inactive”.
For `Cc1cc(C(C)(C)C)c(O)c(C(C)(C)C)c1`, the AC50 was 79.4 µM (active).
For `CCCCc1oc2ccccc2c1C(=O)c1cc(I)c(OCCN(CC)CC)c(I)c1`, the AC50 was 11.5 µM (active).
For `CCCCCC(C)OC(=O)COc1ccc(Cl)c2cccnc12` (stereo not given), the outcome was “inactive”.
With `CCCCCCc1ccc(N)cc1` the AC50 was 50 µM (active).
In the case of `CC(C)(C)C1CCCCC1O` (stereo not given), the AC50 is reported as 77.7 µM (active).
For `COCN(COC)c1nc(N(COC)COC)nc(N(COC)COC)n1`, the outcome was “inactive”.
With `CCO[Si](C)(C)OCC` the outcome was “inactive”.
For `OCCN1CN(CCO)CN(CCO)C1`, the AC50 was 81.8 µM (active).
For `O=C1OC2(c3ccccc31)c1cc(I)c(O)c(I)c1Oc1c2cc(I)c(O)c1I`, the outcome was “inactive” and the AC50 was 18.5 µM (active).
In the case of `CN(C)c1ccc(C(=C2C=CC(=[N+](C)C)C=C2)c2ccccc2)cc1`, the AC50 is reported as 3.16 µM (active) and 3.1 µM (active).
In the case of `CC(C)[C@@H]1CC[C@@H](C)C[C@H]1O`, the outcome is reported as “inactive”.
In the case of `C=CCOCC(CO)(CO)CO`, the outcome is reported as “inactive”.
With `CC(O)COc1ccccc1` (stereo not given) the outcome was “inactive”.
For `CCOC(OCC)C(=O)c1ccccc1`, the outcome was “inactive”.
With `CN(C)CCOC(c1ccccc1)c1ccccc1` the AC50 was 50 µM (active).
With `OCC(F)(F)C(F)(F)C(F)(F)C(F)(F)C(F)(F)C(F)(F)C(F)(F)C(F)(F)C(F)(F)C(F)(F)C(F)(F)F` the AC50 was 16.6 µM (active).
With `CCN(CCC#N)c1ccccc1` the outcome was “inactive”.
With `O=C(O)C(=O)O` the outcome was “inactive”.
With `Cc1ccc(C(=O)c2ccccc2)cc1` the AC50 was 72.3 µM (active).
With `O=C(CC(=O)C(F)(F)C(F)(F)C(F)(F)F)c1cccs1` the AC50 was 113 µM (active).
In the case of `CCCCCCCCC1CCC(=O)O1` (stereo not given), the AC50 is reported as 67.5 µM (active).
For `C=CC(=O)OCCC(F)(F)C(F)(F)C(F)(F)C(F)(F)C(F)(F)C(F)(F)C(F)(F)C(F)(F)F`, the outcome was “inactive”.
